Assay outcomes (PubChem)
PNC inhibitor: blocks assembly of the perinucleolar compartment | activity change (PNC), negative = inhibition, % at 10 µM | 3.1% of 140,000 active | AID 2417 | PC3M PTB-GFP, PNC prevalence imaging, 16 h; stronger effect = lower value;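 active = readout at or below -70, meaning at least 70% loss of cells showing the perinucleolar compartment, a nuclear body marking cancer cells; inconclusive = readout between -30 and a set limit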;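 also: plate controls were DMSO wells for no effect and camptothecin positive control wells for full effect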
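Read-out is percentage of cells bearing a perinucleolar compartment, from automated 20x imaging of fixed, Hoechst-stained PC3M PTB-GFP cells. Cells were seeded 4 h, then exposed 16 h to compound (23 nl of library stock) in duplicate plates.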
HPGD inh: inhibitors of human 15-hydroxyprostaglandin dehydrogenase (HPGD); P15428; purified HPGD, NADH fluorescence kinetic, PGE2 substrate; Potency, µM, inactives show at the highest dose activity change, negative = inhibition, actives largely listed as inhibitors; 4.3% of 150,000 active; AID 894; also: potency is read from the fitted curve at half-maximal effect
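20 nM HPGD preincubated 15 min at room temperature with compound in 50 mM Tris-HCl pH 8, 0.01% Tween 20. Started with 1 mM NAD+ and 30 uM prostaglandin E2; NADH fluorescence (360/450 nm) read 5 times over 30-s intervals, last minus first.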
ALDH1A1 block: blocks purified human ALDH1A1 activity; P00352; Purified ALDH1A1, NADH fluorescence, propionaldehyde substrate; 7.3% of 220,000 active; Potency, µM (doses to about 75.3 µM), inactives show at the top dose activity, negative = inhibition, hits mostly inhibitors; AID 1030;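 also: potency is read from the fitted curve at half-maximal effect; plate controls were no enzyme wells and a reference inhibitor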
Target sequence (P00352 whole entry, looked up): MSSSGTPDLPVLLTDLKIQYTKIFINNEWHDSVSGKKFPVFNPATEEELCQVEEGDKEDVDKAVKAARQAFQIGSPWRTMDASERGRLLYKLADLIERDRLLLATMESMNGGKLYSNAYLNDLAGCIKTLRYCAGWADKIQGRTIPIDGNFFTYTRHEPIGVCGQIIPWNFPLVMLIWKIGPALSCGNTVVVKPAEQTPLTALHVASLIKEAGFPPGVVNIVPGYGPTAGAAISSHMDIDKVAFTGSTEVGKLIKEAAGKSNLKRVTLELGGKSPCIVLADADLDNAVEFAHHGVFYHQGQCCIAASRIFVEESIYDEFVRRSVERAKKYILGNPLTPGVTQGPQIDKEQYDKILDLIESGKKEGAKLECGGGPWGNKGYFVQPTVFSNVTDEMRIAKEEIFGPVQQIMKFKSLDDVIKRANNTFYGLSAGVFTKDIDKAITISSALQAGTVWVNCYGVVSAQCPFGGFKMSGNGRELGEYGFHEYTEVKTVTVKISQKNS
An asterisk follows results filed as active; ? = inconclusive; nt = no result given; [ ] = remark or other dose. Sampled rows, rich in hits. Any-hit rate of the full collection: about 11%. Unless noted, calls follow the shape of the dose curve; as a rule, active = well fitted inhibition curve with a large enough effect (not every such curve was filed as active); inconclusive = small, poorly fitted or top-dose-only effect, or another doubt; inactive = no such curve, though single readings can be large or run the other way. Unless noted, % is scaled to controls: 0 for no effect and ±100 for the full control effect.

SMILES	PNC inhibitor	HPGD inh	ALDH1A1 block
COc1ccc(NCC(=O)N/N=C/c2cc([N+](=O)[O-])ccc2N2CCCC2)cc1	nt	nt	-14.0%
CCC(=O)Nc1ccc(Nc2nc(C)c([N+](=O)[O-])c(Nc3ccc(NC(=O)CC)cc3)n2)cc1	54.6	-8.8%	7.0%
CNC(=O)c1ccc(-n2nc(C)cc2-c2ccccc2)cc1	?	-18.8%	?
CC(=O)N1CCN(C2=NC(=O)/C(=C\c3cccs3)S2)CC1	nt	nt	-7.2%
COc1ccc(/C=C(\C#N)c2n[nH]c(Cn3cncn3)n2)cc1	nt	nt	-1.8%
CCCCC(=O)Nc1nc(C)c(-c2csc(Nc3cc(Cl)ccc3OC)n2)s1	11.3	?	10µM*
CCNC(=O)COC(=O)c1cc(S(=O)(=O)N2CCCc3ccccc32)ccc1Cl	nt	nt	-7.7%
COc1ccc(N2C(=O)CC(N3CCN(c4ccccc4F)CC3)C2=O)cc1 (stereo not drawn)	-96.8*	-3.6%	?
C#CCOC(=O)Nc1ccc(OCC(F)(F)F)nc1	nt	nt	4.3%
CC(NC(=O)c1ccco1)c1cccc2ccccc12 (stereo not drawn)	6.1	-7.9%	-8.0%
COc1cc(/C=C2\SC(=S)NC2=O)ccc1OS(=O)(=O)c1ccccc1	?	8.91µM*	6.31µM*
CCOC(=O)C1=C(C)Nc2ccccc2N=C1NC(=O)c1cccc(S(=O)(=O)N(C)C)c1	-8.3	0.8%	0.2%
O=S(=O)(c1ccccc1)c1ccccc1/C=N\O	-96.0*	-26.6%	-0.7%
Cc1ccccc1S(=O)(=O)Cc1ccc(C(=O)N2CCN(c3ccc(F)cc3)CC2)o1	?	-6.5%	5.9%
COc1ccc(C2(C(=O)N3CCOCC3)CCOCC2)cc1OC	-12.1	-7.4%	3.5%
O=C(CCn1nc(-c2ccccc2)c2ccccc2c1=O)N1CCN(c2ccccc2)CC1	-22.8	-11.3%	22.4µM*
C=CCNc1nc(Nc2ccc([N+](=O)[O-])cc2)nc(OCC)n1	-18.4	-6.2%	-11.5%
NC(=O)c1c(NC(=O)CCCC(=O)O)sc2c1CCCCCC2	34.2	28.2µM*	5.9%
CC(=O)c1ccc(NC(=O)CN2C(=O)/C(=C/C=C/c3ccccc3)SC2=S)cc1	23.9	-19.0%	-2.7%
CC(C)=NO[C@@H](C)c1cn([C@H](CO)Cc2ccccc2)nn1	nt	nt	13.7%[13.5 µM]
O=C(OCc1cnc(Cl)s1)c1cccs1	nt	nt	-2.5%
COc1ccc(Cc2nnc(NC(=O)Cc3cccs3)s2)cc1OC	-100.0*	?	?
CCCN(C(=O)COc1ccc(Cl)cc1Cl)c1c(N)n(Cc2ccccc2)c(=O)[nH]c1=O	nt	nt	-1.7%
CCCCC(=O)Nc1nc(C)c(-c2csc(Nc3cc(OC)ccc3OC)n2)s1	-16.3	-25.6%	1.9%
CCOC(=O)C1(CCOc2ccccc2)CCN(Cc2ccc3nonc3c2)CC1	nt	nt	28.2µM*
SMILES	PNC inhibitor	HPGD inh	ALDH1A1 block
CCC(=O)Nc1cc(-c2nn3c(C)nnc3s2)ccc1C	-3.6	0.5%	12.1%
Cc1noc(C)c1C(=O)OC(C(=O)NC1CCCC1)c1ccc(F)cc1 (stereo not drawn)	11.0	-11.8%	10.1%
COc1ccc(S(=O)(=O)N2CCN(CC(=O)Nc3cccc(F)c3)CC2)cc1	-16.4	0.2%	3.6%
COC(=O)c1ccc(CNCC(=O)Nc2ccc(C(=O)OC)cc2)cc1	16.7	28.2µM*	-5.3%
COc1ccc(NC(=O)N/C=C/c2ccccc2)cc1	nt	nt	-14.1%
O=C(NCCc1ccccc1)c1cnc2n(c1=O)CCS2	nt	nt	-6.2%
Cc1ccc2nsnc2c1NC(=O)c1cncc(Br)c1	nt	nt	-8.9%
S=C(Nc1ccc(Cl)cc1)N1CCN(Cc2ccccc2)CC1	nt	nt	-6.3%
CN(C)C(CNC(=O)c1cc(S(=O)(=O)N(C)c2ccccc2)ccc1Cl)c1cccs1 (stereo not drawn)	nt	nt	-3.3%
Cc1ccc(SCCNC(=O)c2ccccc2)cc1	?	15.8µM*	?
Cc1ccc(N/C=C2/Sc3ccccc3NC2=O)cc1	nt	nt	22.4µM*
COC(=O)C1=C(C)OC(N)=C(C#N)C1c1cc2cccc(C)c2nc1Cl (stereo not drawn)	nt	nt	28.2µM*
CCCCN(C)Cc1c(O)ccc2c(-c3ccccc3)cc(=O)oc12	0.1	?	?
CC12C=C(/C=C/CCc3ccco3)C(C)(C1)C(CCc1ccco1)CC2=O (stereo not drawn)	nt	nt	3.98µM*
O=C(/C=C/c1ccc(F)cc1)NCc1cccs1	?	-13.4%	-6.4%
CCOc1ccc(N2C(=O)CC(NCCc3ccncc3)C2=O)cc1 (stereo not drawn)	?	-6.3%	?
O=C1/C(=C/c2ccco2)Cc2ccccc21	-29.1	?	?
O=C(c1ccco1)N1CCN(C(=O)C(Sc2ccccc2)c2ccccc2)CC1 (stereo not drawn)	?	-10.7%	14.1µM*
CCN(C(=O)COC(=O)CNC(=O)c1ccc2ccccc2c1)C1CCS(=O)(=O)C1 (stereo not drawn)	nt	nt	-2.5%
Cc1ccnc(NC(=S)NC(=O)c2cncc(Br)c2)c1	-100.0*	-8.3%	-3.7%
COc1cc(CNn2cn[nH]c2=S)cc(Cl)c1OCc1ccc(F)cc1	38.4	?	?
O=C(c1ccco1)N1CCCC(c2nc(-c3ccc(S(=O)(=O)NCc4ccccc4)cc3)no2)C1 (stereo not drawn)	32.9	-22.0%	?
COCCn1c(=S)[nH]c2ccc(N(C)C)cc2c1=O	24.6	-29.9%	?
N#C/C(=C\c1ccc(F)cc1F)S(=O)(=O)c1ccccn1	nt	nt	-8.8%
COC(=O)c1ccc(NC(=O)CCN2CCN(Cc3ccccc3)CC2)cc1	?	1.6%	?
SMILES	PNC inhibitor	HPGD inh	ALDH1A1 block
Cc1cccc(N2C(=O)CC(Sc3ccccc3C(=O)O)C2=O)c1 (stereo not drawn)	-13.8	-11.7%	5.01µM*
N#C/C(=C1\CCCN1)c1nc2ccccc2c(=O)[nH]1	17.4	-26.7%	-14.8%
N#C/C(=C/c1ccc(N2CCOCC2)o1)C(=O)Nc1ccccc1	nt	nt	22.4µM*
CCC(=O)Nc1cnc(NC(=O)c2cccc(F)c2)cc1C	-100.0*	-14.1%	3.4%
COCCN(CCOC)c1cc(C)c(C#N)c2nc3ccccc3n12	-95.0*	?	?
CN(c1ccccc1)S(=O)(=O)c1cccc(C(=O)NCCc2ccc(O)c(O)c2)c1	nt	nt	28.2µM*
Cc1ccc(S(=O)(=O)NC(CC(=O)NCc2ccco2)c2ccco2)cc1 (stereo not drawn)	34.6	-12.7%	25.1µM*
O=C(Nc1ccncc1)c1ccc(NS(=O)(=O)c2cccc(F)c2)cc1	-1.1	-18.1%	13.0%
COC(=O)c1ccc(CN2[C@@H]3C[C@@H](O)CC[C@@H]3C[C@H]2C(=O)OC)cc1	nt	-4.3%	-2.6%
N#CCc1ccc(NS(=O)(=O)c2ccc(C3CCCCC3)cc2)cc1	-21.4	-11.5%	?
COC(=O)c1cc(N2C(=O)C3C(C2=O)C2(C)C=CC3(C)O2)ccc1Cl (stereo not drawn)	55.2	2.82µM*	0.112µM*
CCCCC(CC)CNC(=O)c1ccc2c(c1)OCO2 (stereo not drawn)	?	-20.1%	1.9%
CCOC(=O)C(C)N1C(=O)S/C(=C/c2ccc3c(c2)n(C)c(=O)n3C)C1=O (stereo not drawn)	nt	nt	-6.6%
O=C(CSc1nnc(-c2ccco2)n1Cc1ccco1)N1CCOCC1	2.7	-8.6%	0.6%
